# Results from PubChem BioAssay (NCI).
# This is part of a sample that, as a whole, favours compounds with a hit. Of some 83,000 tested, about 20% had one in any assay.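 Negative percent growth values reflect cell death: -40 means 40% of the cells present at the start died, and -100 means all died.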 A number with no mark means an inactive call. The source made the active and inactive calls. How the source made its calls: active means growth percent below 10; inactive means the rest.
# Assays:
# Experiment in all cases: NCI-60 one-dose screen, 48 h (100 = growth as untreated, 0 = no growth, -100 = all killed)
# Conditions in all cases: 10 µM unless noted
# NCI-H23 lung = tested on: NCI-H23 lung
# NCI-H226 lung = tested on: NCI-H226 lung
# NCI-H322M lung = tested on: NCI-H322M lung
# HOP-62 NSCLC = tested on: HOP-62 NSCLC
# NCI-H460 lung = tested on: NCI-H460 lung
# HOP-92 NSCLC = tested on: HOP-92 NSCLC
# NCI-H522 lung = tested on: NCI-H522 lung
# A549/ATCC NSCLC = tested on: A549/ATCC NSCLC
# 786-0 renal = tested on: 786-0 renal
# COLO 205 colon = tested on: COLO 205 colon
# DU-145 prostate = tested on: DU-145 prostate
# K-562 leukemia = tested on: K-562 leukemia
# MALME-3M melanoma = tested on: MALME-3M melanoma
# MDA-MB-231 breast = tested on: MDA-MB-231 breast
# SF-268 CNS = tested on: SF-268 CNS
# SF-295 CNS = tested on: SF-295 CNS
# SF-539 CNS = tested on: SF-539 CNS
# M14 melanoma = tested on: M14 melanoma
# RXF 393 renal = tested on: RXF 393 renal
SMILES,growth (NCI-H23 lung),growth (NCI-H226 lung),growth (NCI-H322M lung),growth (HOP-62 NSCLC),growth (NCI-H460 lung),growth (HOP-92 NSCLC),growth (NCI-H522 lung),growth (A549/ATCC NSCLC),growth (786-0 renal),growth (COLO 205 colon),growth (DU-145 prostate),growth (K-562 leukemia),growth (MALME-3M melanoma),growth (MDA-MB-231 breast),growth (SF-268 CNS),growth (SF-295 CNS),growth (SF-539 CNS),growth (M14 melanoma),growth (RXF 393 renal) [%]
CCOC(=O)C1=C(C)NC(=O)NC1c1cc(=O)oc2ccc(C)cc12 (stereo not drawn),96.9%,93.4%,98.6%,105%,108%,95.6%,81.5%,97.6%,102%,105%,104%,103%,99%,106%,101%,96.9%,102%,102%,–
COc1cc2c(cc1OCCCCCN1CCN(c3ncnc4ccccc34)CC1)N=CC1CCCN1C2=O (stereo not drawn),3.3% (active),-58.2% (active),-0.115% (active),-22.4% (active),5.35% (active),-63.8% (active),-55.4% (active),1.13% (active),-9.08% (active),-46.1% (active),-20.8% (active),5.44% (active),-59% (active),-26.6% (active),-0.231% (active),-39.7% (active),-77.3% (active),-66.9% (active),–
COc1ccc(OC)c(NC2=C(SCCc3ccccc3)C(=O)c3ccccc3C2=O)c1,45.2%,78.8%,89.7%,97.8%,91.6%,77.8%,73%,87.2%,100%,95.6%,92.2%,91.2%,90.8%,62.8%,84.6%,92.2%,85.7%,83.3%,–
COC(=O)[C@]12CC[C@@H](C)[C@H](C)[C@@H]1C1=CC[C@@H]3[C@@]4(C)C(C=O)=C[C@@](C)(COS(C)(=O)=O)C4=CC[C@@]3(C)[C@]1(C)CC2,-45.8% (active),-57% (active),12.2%,-14.5% (active),-73.6% (active),-87.7% (active),-75.2% (active),-14.6% (active),-66% (active),-39.9% (active),-92.2% (active),-6.44% (active),-77.7% (active),-55.4% (active),-57.1% (active),-60.2% (active),-69.8% (active),-55.8% (active),–
Cc1ccc(N=C2CSc3nnc(-c4csc5c4CCCC5)n3N2)cc1,41%,69.5%,57.9%,27.9%,11.8%,67.7%,29%,26.5%,32.3%,-4.99% (active),25.4%,10.7%,70.6%,43%,40.8%,-6.51% (active),-2.46% (active),5.9% (active),–
CC(C)c1ccc(/C=N/Nc2nc3ccccc3s2)cc1,80.4%,81.7%,96%,87.8%,95.2%,82.5%,85%,85.8%,108%,88.5%,101%,85.5%,62.9%,81.6%,99.2%,98.5%,103%,94.5%,–
CCCCCCC1(/C=N/NC(N)=O)NC(=O)NC1=O (stereo not drawn),94%,91.4%,102%,78.3%,111%,110%,58%,70.5%,98.2%,91.9%,107%,102%,103%,110%,99.3%,98.1%,96.3%,97.3%,–
Cc1nn(-c2nc3ccccc3[nH]2)c2c1C(c1ccc(O)cc1)CC(=O)N2 (stereo not drawn),74.9%,96.9%,104%,93.1%,57.4%,99.3%,52%,61.3%,115%,103%,99.5%,97.8%,100%,71.9%,74%,-16.2% (active),95.4%,72%,–
COC(=O)CC[C@@H](C)[C@H]1CC[C@H]2C3CC[C@@H]4C[C@@H]5CC[C@]4(C)[C@@]3(O5)[C@H](Br)[C@@H](Br)[C@]12C (stereo partly drawn),81.1%,87.1%,104%,85.8%,107%,93.4%,58%,68.6%,92.5%,101%,101%,78.2%,103%,99.4%,91.2%,99.3%,103%,90.6%,–
COc1cc2c3c(c1)nc(C)n3CCC2,98.4%,91.1%,108%,90.7%,104%,94.9%,93.4%,82%,98.1%,107%,109%,98.8%,110%,107%,107%,95.8%,97.9%,100%,–
O=c1nc2c(-c3nc4ccccc4s3)n[nH]n2c2sc3c(c12)CCCC3,98.2%,90.1%,107%,90.5%,102%,90.7%,99.9%,96.1%,102%,106%,104%,92.3%,104%,93.7%,97.6%,89.8%,105%,98.8%,–
c1cc[n+](Cc2c3ccccc3cc3c2ccc2ccccc23)cc1,16.9%,26.3%,53.9%,23.7%,42.8%,25%,18.4%,63.7%,38%,2.06% (active),57.2%,16.4%,-23.5% (active),72.1%,7.4% (active),4.38% (active),13.6%,62.3%,–
Cc1cc(O)c2c(c1)C1OC(=O)CCCCCN1C1=C2C(=O)c2cccc(OC3CC(O)C(O)C(C)O3)c2C1=O (stereo not drawn),79.8%,118%,94.7%,123%,65.3%,134%,34.1%,59.9%,101%,53.3%,57.2%,28.3%,40.6%,32.7%,90.8%,93.9%,83.5%,66.6%,–
COc1cnc2c(c1)C(=O)c1c-2n(CCCN2CCC(N)CC2)c(=O)c2cc([N+](=O)[O-])ccc12,38.4%,35.7%,52.8%,30.6%,11.2%,67.1%,42.2%,23%,36.2%,58.2%,13.2%,49.2%,–,57.9%,50%,24.2%,70.3%,52.9%,64.4
CSc1nc2ncnc(SC)c2[nH]1,96.1%,98.2%,101%,77.8%,109%,98.7%,76%,62.3%,98.9%,103%,110%,100%,110%,107%,102%,102%,103%,97.9%,–
CC(C)(C)C(=O)OCOP(=O)(OCOC(=O)C(C)(C)C)C1CCCN(OC(=O)c2ccccc2)C1=O (stereo not drawn),16.8%,34.9%,21.2%,22.8%,15.6%,29.3%,12.9%,24.6%,17.8%,14.3%,36.9%,9.43% (active),29.4%,12.7%,36%,57.3%,53%,47.2%,–
